Experimental data taken from PubChem BioAssay (Tox21).
Several values for one entry are separate records, joined by “and”; a condition that tells them apart may be missing. Identical values can stand only once. Results filed as inconclusive are left out. A call without a number means that no potency is given here. A structure can be active in one record and inactive in another. Activity calls are given as the source filed them. Calls follow the shape of the dose curve; as a rule, active = well fitted activation curve with a large enough effect in the signal ratio in the repeat runs (not every such curve was filed as active); inconclusive = weak or mixed curves, or effect the other way; inactive = no such curve, though single readings can be large or run the other way; the % refers to the signal ratio.

Experiment: qHTS assay for small molecule agonists of the antioxidant response element (ARE) signaling pathway (AID 743202)
Details: HepG2 ARE-bla reporter, beta-lactamase FRET, 16 h; series mostly up to 73.3 µM; activation: at the top concentration
Excerpt: U.S. Tox21 Program National Center for Advancing Translational Sciences [NCATS] NIH Chemical Genomics Center [NCGC] U.S. Environmental Protection Agency [EPA] National Institutes of Environmental Health Sciences [NIEHS] National Toxicology Program [NTP] U.S. Food and Drug Administration [FDA] Tox21 Assay Overview: Oxidative stress has been implicated in the pathogenesis of a variety of diseases ranging from cancer to neurodegeneration. The antioxidant response element (ARE) signaling pathway plays an important role in the amelioration of oxidative stress. The CellSensor ARE-bla HepG2 cell line (Invitrogen) can be used for analyzing the Nrf2/antioxidant response signaling pathway. Nrf2 (NF-E2-related factor 2) and Nrf1 are transcription factors that bind to AREs and activate these genes. The CellSensor ARE-bla Hep G2 cell line contains a beta-lactamase reporter gene under control of the Antioxidant Response Element (ARE) stably integrated into HepG2 cells. The activation of the report gene under culture conditions can be detected by fluorescence intensity. This cell line has been used to screen the Tox21 10K compound library to identify agonists that induce oxidative stress.
Tox21 Assay Protocol Summary: The ARE-bla cells were dispensed at 2,000 cells/5 ul/well in 1536-well black wall/clear bottom plates using a Multidrop dispenser. After the assay plates were incubated at a 37 C/5% CO2 incubator for 5 hours, 23 nL of compounds dissolved in DMSO, positive controls or DMSO only was transferred to the assay plate by a pin tool. The plates were incubated at 37 C for 16 hours. After 1 uL of LiveBLAzer B/G FRET substrate was added using a Flying Reagent Dispenser, the plates were incubated at room temperature for 2 hours, and fluorescence intensity was measured by an Envision plate reader.
Potency is read from the fitted curve at half-maximal effect.

SMILES | Potency | activation
CC(=O)OCC(COC(C)=O)OC(C)=O | inactive | –
CC(C)[C@@H]1CC[C@@H](C)C[C@H]1O | inactive | –
CC(=O)NS(=O)(=O)c1ccc(N)cc1 | inactive | –
Cc1ccc(C)c(OCCCC(C)(C)C(=O)O)c1 | inactive | –
O=C1CN(/N=C/c2ccc([N+](=O)[O-])o2)C(=O)N1 | 17.2 µM (active) and 26.6 µM (active) | –
O=C(O)CCCCCCCC(=O)O | inactive | –
OC(Cn1cncn1)(Cn1cncn1)c1ccc(F)cc1F | inactive | –
Nc1ccc(O)c(C(=O)O)c1 | – | 0.345% (inactive)
CC(O)CO (stereo not given) | inactive | –
CCOc1ccc(NC(=O)CC(C)O)cc1 (stereo not given) | inactive | –
CNC[C@H](O)c1cccc(O)c1 | inactive | –
NC(=O)c1cnccn1 | inactive | –
O=C(O)CCCCC(=O)O | inactive | –
O=C(O)C(=O)O | inactive | –
Cc1ccc(O)cc1 | inactive | –
c1ccc2[nH]ccc2c1 | inactive | –
O=C(c1ccccc1)c1ccccc1 | inactive | –
CCCCC(CC)COC(=O)/C=C/c1ccc(OC)cc1 (stereo not given) | – | 0.145% (inactive)
NC(N)=O | inactive | –
Cc1cn([C@H]2C[C@H](N=[N+]=[N-])[C@@H](CO)O2)c(=O)[nH]c1=O | inactive | –

SMILES | Potency | activation
COc1c2occc2cc2ccc(=O)oc12 | inactive | –
Nc1ccc(S(=O)(=O)c2ccc(N)cc2)cc1 | inactive | –
CCCCC1C(=O)N(c2ccccc2)N(c2ccccc2)C1=O | inactive | –
Cn1c(=O)c2[nH]cnc2n(C)c1=O | inactive | –
CCCC(CCC)C(=O)O | inactive | –
NC(N)=NC(=O)c1nc(Cl)c(N)nc1N | inactive and 25.3 µM (active) | –
O=S(=O)(O)NC1CCCCC1 | inactive | –
CCCC(O)C(CC)CO (stereo not given) | inactive | –
Cc1cc(=O)n(-c2ccccc2)n1C | inactive | –
NC(=O)c1ccccc1O | – | -7.95% (inactive)
CC1(C)[C@@H]2CC[C@@]1(C)C(=O)C2 | inactive | –
O=C(O)c1cccc([N+](=O)[O-])c1 | inactive | –
O=C(O)/C=C\C(=O)O | inactive | –
C1N2CN3CN1CN(C2)C3 | inactive | –
CCCCCCCCCCCCCCCC(=O)O | inactive | –
O=c1cc[nH]c(=S)[nH]1 | inactive | –
Cc1ccccc1C(OCCN(C)C)c1ccccc1 (stereo not given) | – | -14.5% (inactive)
O=C(O)c1cc(N=Nc2ccc(S(=O)(=O)Nc3ccccn3)cc2)ccc1O | inactive | –
O=C(O)CS | inactive | –
Cc1cc(=O)[nH]c(=S)[nH]1 | inactive | –
